Data from PubChem BioAssay (NCATS).
Results filed as inconclusive are left out. Unmarked numbers belong to inactive results. Activity calls are given as the source filed them. Calls follow the shape of the dose curve; as a rule, active = well fitted inhibition curve with a large enough effect; inconclusive = small, poorly fitted or top-dose-only effect; inactive = flat fitted curve, though single readings scatter.

Experiments:
CRL-7250 = normal cell line; test: Cytotoxic Profiling of Annotated Libraries Using Quantitative High-Throughput Screening (AID 1296008); conditions: Five cell lines viability, CellTiter-Glo ATP luminescence, 48-72 h; max response: hits give low values; also: nearly all actives have a fitted effect of over 60% in size
How it was run: (§1)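 Compounds were pin-transferred onto cells and incubated 48 or 72 hr at 37 degree Celsius, 95% humidity. CellTiter-Glo was added, plates sat 10 min at room temperature, then ATP-coupled luminescence was imaged as the viability read-out.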

HEK293 = test: as above; conditions: Five cell lines viability, CellTiter-Glo ATP luminescence, 48-72 h; max response: hits give low values
How it was run: as §1
% is scaled to controls: 0 for no effect and ±100 for the full control effect; potency is read from the fitted curve at half-maximal effect.

**Q.** With `CC1=C(C(=O)O)/C(=C\CO[C@@H]2O[C@H](CO)[C@@H](O)[C@H](O)[C@H]2O)C(OC(=O)/C=C/c2ccc(O)cc2)C1` (some centres undefined) as the molecule, how does the max response (CRL-7250) read?
**A.** -18%

**Q.** And the max response (HEK293)?
**A.** 0.858%

**Q.** For `c1ccc(-c2csc(N3CCOCC3)n2)cc1`, which max response (CRL-7250) is on record?
**A.** 1.19%

**Q.** And the outcome (HEK293)?
**A.** inactive

**Q.** With `CC1C(=O)OCC2=CCN3CCC(OC(=O)C(C)(O)C1(C)O)C23` (centres undefined) as the molecule, how does the outcome (CRL-7250) read?
**A.** inactive

**Q.** And the max response (HEK293)?
**A.** -9.35%

**Q.** Which max response (CRL-7250) does the source give for `CC(C)/C=C1\NC(=O)C(C(C)C)n2c1nc1c(c2=O)C=CC=CO1` (centres undefined) here?
**A.** -11.8%

**Q.** What about the max response (HEK293) of the same molecule?
**A.** 2.88%

**Q.** What does the source list for `Nc1nc2c(ncn2[C@@H]2O[C@@H]3COP(=O)(O)O[C@H]3[C@H]2O)c(=O)[nH]1`?
**A.** max response (CRL-7250): -1.98%; max response (HEK293): -4.75%

**Q.** Which outcome (CRL-7250) does the source give for `Cc1cc(O)cc(O[C@@H]2O[C@H](CO)[C@@H](O)[C@H](O)[C@H]2O)c1` here?
**A.** inactive

**Q.** And the max response (HEK293)?
**A.** 0.562%

**Q.** With `COC(=O)C1=CO[C@@H](O)C2C(CO)=CCC12` (some centres undefined) as the molecule, how does the max response (CRL-7250) read?
**A.** -9.24%

**Q.** And the max response (HEK293)?
**A.** 4.75%

**Q.** `COc1cc(OC)cc(C(=O)Nc2ccc(Cl)c(-c3nc4ccc(N(C)C)cc4[nH]3)c2)c1` was tested. Which outcome (CRL-7250) did it give?
**A.** inactive

**Q.** And the Potency (HEK293)?
**A.** 10.3 µM (active)

**Q.** Which max response (CRL-7250) does the source give for `COc1ccccc1NC(=O)OCC1CCN(C(=O)OC(C)(C)C)CC1` here?
**A.** -0.083%

**Q.** What about the max response (HEK293) of the same molecule?
**A.** -0.473%

**Q.** Which max response (CRL-7250) does the source give for `Cn1ncnc1COc1nn2c(-c3cc(F)ccc3F)nnc2cc1C(C)(C)C` here?
**A.** -15.8%

**Q.** And the max response (HEK293)?
**A.** 0.514%

**Q.** `CC1(C)CC2C=C(C(=O)O)C3COC(=O)C(O)(CO)C23C1` (centres undefined) was tested. Which max response (CRL-7250) did it give?
**A.** -19.1%

**Q.** And the max response (HEK293)?
**A.** 4.03%

**Q.** What does the source list for `CC(=O)CC1CCC(C(C)C(=O)OCC(O)CO)O1` (centres undefined)?
**A.** max response (CRL-7250): 2.08%; max response (HEK293): -3.6%

**Q.** What does the source list for `CC1CCC2(C(=O)O)CCC3(C)C(=CCC4C5(C)CCC(OC(=O)/C=C/c6ccccc6)C(C)(C)C5CCC43C)C2C1C` (centres undefined)?
**A.** outcome (CRL-7250): inactive; max response (HEK293): -4.63%

**Q.** For `COc1cc(Nc2nc3c(s2)CCCC3c2ccc(F)cc2)ccc1-n1cnc(C)c1` (centres undefined), which Potency (CRL-7250) is on record?
**A.** 14.6 µM (active)

**Q.** And the Potency (HEK293)?
**A.** 11.6 µM (active)

**Q.** How did the max response (CRL-7250) turn out when `CC1(C)CC2C(C1)C(C)(O)C13CC1(COC3=O)C2O` (centres undefined) was run?
**A.** -28%

**Q.** And the max response (HEK293)?
**A.** -10.5%

**Q.** `C=C[C@@]12COC(=O)C(=C)C1[C@@H](O)[C@H](C(=C)C(=O)OC)[C@@H](OC(=O)C(=C)CO)C2` (some centres undefined) was tested. Which max response (CRL-7250) did it give?
**A.** -22.2%

**Q.** And the Potency (HEK293)?
**A.** 10 µM (active)

**Q.** Which max response (CRL-7250) does the source give for `COC1C(=O)CCC2(CO2)C1(O)C1(C)OC1CC=C(C)C` (centres undefined) here?
**A.** -21.3%

**Q.** And the max response (HEK293)?
**A.** -34.7%

**Q.** How did the max response (CRL-7250) turn out when `CC(=O)O[C@H]1C[C@@]2(C)[C@@H](CC[C@H]3[C@@]4(C)C=CC(=O)[C@@H](C)[C@@H]4[C@H](O)C(=O)[C@@]32C)/C1=C(/CCC=C(C)C)C(=O)O` was run?
**A.** -28.1%

**Q.** What about the max response (HEK293) of the same molecule?
**A.** -6.72%

**Q.** What does the source list for `COc1ccc(CC2C(=O)NC(C)C(=O)N(C)C3Cc4ccc(cc4)Oc4cc(ccc4OC4OC(CO)C(O)C(O)C4O)CC(C(=O)NC(C)C(=O)NC(C)C(=O)N2C)N(C)C3=O)cc1` (centres undefined)?
**A.** Potency (CRL-7250): 0.0873 µM (active); Potency (HEK293): 0.0551 µM (active)

**Q.** With `CC1(C)CC[C@]2(C(=O)O[C@@H]3O[C@H](CO)[C@@H](O)[C@H](O)[C@H]3O)CC[C@]3(C)C(=CCC4[C@@]5(C)CC[C@H](O[C@@H]6O[C@H](C(=O)O)[C@@H](O)[C@H](O)[C@H]6O)[C@@](C)(CO)C5CC[C@]43C)C2C1` (some centres undefined) as the molecule, how does the max response (CRL-7250) read?
**A.** 1.86%

**Q.** What about the max response (HEK293) of the same molecule?
**A.** -6.82%

**Q.** `O=C(O)CCCCCC[C@H]1C(=O)NC(=O)N1CC[C@@H](O)C1CCCCC1` was tested. Which max response (CRL-7250) did it give?
**A.** 3.98%

**Q.** What about the max response (HEK293) of the same molecule?
**A.** -1.93%

**Q.** How did the Potency (CRL-7250) turn out when `COc1cc2nc(N3CCCC3)nc(NCCCCCN3CCCC3)c2cc1OC` was run?
**A.** 20.6 µM (active)

**Q.** And the Potency (HEK293)?
**A.** 4.61 µM (active)

**Q.** How did the max response (CRL-7250) turn out when `CC(C)c1ccc2c(c1)C(=O)CC1[C@@](C)(C(=O)O)CCC[C@]21C` (some centres undefined) was run?
**A.** 2.88%

**Q.** And the max response (HEK293)?
**A.** 3.51%

**Q.** How did the max response (CRL-7250) turn out when `C=CCC1=C[C@]2(OC)[C@H](C)[C@@H](c3ccc(O)c(OC)c3)O[C@]2(OC)CC1=O` was run?
**A.** -0.729%

**Q.** And the max response (HEK293)?
**A.** 0.3%

**Q.** `COC(=O)C1=CO[C@@H](O[C@@H]2O[C@H](CO)[C@@H](O)[C@H](O)[C@H]2O)[C@@H]2C(CO)=CC[C@]12O` was tested. Which max response (CRL-7250) did it give?
**A.** -2.05%

**Q.** And the outcome (HEK293)?
**A.** inactive

**Q.** With `O=C(NOCC(O)CO)c1ccc(F)c(F)c1Nc1ccc(I)cc1F` (centres undefined) as the molecule, how does the Potency (CRL-7250) read?
**A.** 4.61 µM (active)

**Q.** What about the max response (HEK293) of the same molecule?
**A.** 2.15%

**Q.** How did the max response (CRL-7250) turn out when `CC(C)CCC1(O)C(=O)C(C)(C)C(O[C@@H]2O[C@H](CO)[C@@H](O)[C@H](O)[C@H]2O)C(C)(C)C1O` (some centres undefined) was run?
**A.** 0.265%

**Q.** What about the max response (HEK293) of the same molecule?
**A.** -13.9%
